Rows were chosen to be rich in hits. Some 12% of all compounds tested hit in one or more screens of this group.
Pf growth 96h: Primary qHTS for delayed death inhibitors of the malarial parasite plastid, 96 hour incubation. P. falciparum luciferase reporter growth, 96 h. Potency, µM (top dose mostly 28.7 µM), inactives show top-dose activity change, negative = inhibition, actives largely listed as inhibitors. hit rate 6.9% among 320,000; also: % is scaled to controls: 0 for no effect and ±100 for the full control effect
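Readout is luminescence from an integrated firefly luciferase in P. falciparum. Red cells, 2% hematocrit and 0.05% parasitemia final, were cultured with compound through two parasite generations (96 hours) at 37 C, 5% CO2.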
Pf growth 48h: Primary qHTS for delayed death inhibitors of the malarial parasite plastid, 48 hour incubation. AID 504832, 2011. hit rate 5.9% among 310,000. Potency, µM (highest dose often 28.7 µM), for inactives: at the top dose activity change, negative = inhibition, most hits filed as inhibitors. P. falciparum luciferase growth in erythrocytes, 48 h; also: % is scaled to controls: 0 for no effect and ±100 for the full control effect
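A one-generation exposure of luciferase-tagged malaria parasites in RPMI 1640/Albumax erythrocyte culture, 37 C and 5% CO2. Inhibition is inferred from decreased luminescence after adding detection reagent.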
SARS PLP yeast: qHTS of Yeast-based Assay for SARS-CoV PLP; Potency, µM (doses to about 32.9 µM), inactives show at the highest dose activity, positive = growth rescue, most hits filed as activators; S. cerevisiae expressing SARS-CoV PLpro, growth rescue; hit rate 0.19% among 330,000; AID 485353, 2010; calls by dose curve; also: 0% is about no effect; nearly all actives have a fitted effect of over 55% in size
Sm TGR inh: qHTS Assay for the Inhibitors of Schistosoma Mansoni Peroxiredoxins; hit rate 3% among 360,000; purified TGR, DTNB reduction, TNB absorbance 405 nm; Potency, µM (highest dose often 114 µM), for the others: at the highest dose activity change, negative = inhibition, usual class: inhibitors; AID 485364, 2010; Schistosoma mansoni thioredoxin glutathione reductase (TGR), Q962Y6; also: % is scaled to controls: 0 for no effect and ±100 for the full control effect; nearly all actives have a fitted effect of over 60% in size
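TGR 20 nM + NADPH 100 uM (dispensed conc.), cpd preinc 15 min RT; start with NADPH (500 uM addition) then DTNB (15 mM addition). Kinetic TNB absorbance, 405 nm filter. Four-parameter Hill fit across titration.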
Numbers without * were called inactive; ? = inconclusive; / = no result shown. Unless noted, calls follow the shape of the dose curve; as a rule, active = well fitted curve in the direction sought with a large enough effect; inconclusive = small, poorly fitted or top-dose-only effect, or another doubt; inactive = no such curve, though single readings can be large; an effect the other way counts as inactive or inconclusive. Potency is read from the fitted curve at half-maximal effect.

SMILES | Pf growth 96h | Pf growth 48h | SARS PLP yeast | Sm TGR inh
CCOc1ccc(N2CC(NC(=O)c3cc4ccccc4o3)CC2=O)cc1 (centres undefined) | / | / | / | 5%
O=[N+]([O-])c1cc(S(=O)(=O)N2CCCCC2)ccc1NCCN1CCOCC1 | ? | ? | 1% | -5%
COc1cc(NC(=O)C(NC(=O)C2CCC(C)CC2)C(C)C)cc(OC)c1OC (centres undefined) | / | / | / | 0%
CN(C)c1ccc2c(O)cc(=O)n(C)c2c1 | 5.2µM* | -4% | -5% | -9%
O=C(Nc1cccc(Cl)c1)C1CCCN(c2nn3cc(-c4ccc(F)cc4)nc3s2)C1 (centres undefined) | / | / | / | 1%
COc1cccc(CNc2cccc3cccnc23)c1O | ? | 184% | -23% | -7%
CCCCN(CC)CCCNC(=O)c1c(C)oc2ncnc(N3CCOCC3)c12 | / | / | / | -2%
Cc1ccc(S(=O)(=O)NCC(=O)N(CC(=O)NCc2ccco2)Cc2ccco2)cc1 | 13µM* | 3% | -1% | ?
COC(=O)c1ccc(CSc2nc3c(cnn3-c3ccc(F)cc3)c(=O)[nH]2)o1 | ? | 13% | -10% | -2%
CCOC(=O)N1CCc2c(sc(NC(=O)Cc3ccccc3)c2C(=O)c2ccc(OC)cc2)C1 | ? | 5.2µM* | 1% | -6%
CCC1CCCCN1CCCNC(=O)C1CCCN(S(=O)(=O)N2CC(C)CC(C)C2)C1 (centres undefined) | 0% | -33% | 11% | 5%
CCc1ccc2[nH]c3nc(SCCN4CCOCC4)nnc3c2c1 | 9.3µM* | -27% | 12% | -2%
CSc1nc(N2CCOCC2)nc2ccc(C)cc12 | 40% | 5% | 0% | 0%
O=C(C[n+]1ccc2ccccc2c1)c1cccc2ccccc12 | 48% | ? | 1% | 25µM*
Cc1ccc(-c2csc(Nc3ccc(C(=O)O)cc3)[n+]2Cc2ccccc2)cc1 | ? | ? | -1% | /
COc1ccc(NC(=O)CCS(=O)(=O)c2nc(-c3ccc4c(c3)OCO4)cc(C(F)(F)F)n2)cc1 | / | / | / | 79µM*
COc1ccc(-c2csc(NC(=O)Nc3ccccc3)n2)cc1 | -3% | / | 5% | -11%
CCOc1ccccc1NC(=O)c1c(C)cc(C)nc1SCC(=O)c1cccc(OC)c1 | / | / | / | 0%
Cc1ccc2nc(Nc3nc(C)cc(C(F)(F)F)n3)nc(C)c2c1 | 5.2µM* | ? | 4% | 2%
O=C1CCCc2c1cc(C(=O)O)c(=O)n2-c1ccccc1 | ? | 15% | 1% | 0%
CCc1cc2c(s1)N(CC(=O)OC)C(=O)CN=C2c1ccccc1OC | 8.3µM* | 7% | 0% | /
Nc1nonc1-c1nc2ccccc2n1Cc1cccc(Cl)c1 | / | / | / | 4%
COc1ccc(NS(=O)(=O)c2cccc(C(=O)NN=C(C)c3ccco3)c2)cc1 | / | / | 5% | /
Cc1cc(N2CCN(C)CC2)nc2ccc(NC(=O)c3ccccc3F)cc12 | 9.3µM* | 33% | 0% | 8%
COc1ccc(CCNc2oc(Cc3cccc4ccccc34)nc2C#N)cc1OC | ? | 6.6µM* | -2% | 1%
SMILES | Pf growth 96h | Pf growth 48h | SARS PLP yeast | Sm TGR inh
COc1ccc(CN(C(=O)Cc2coc3ccc(C)cc23)C2CCS(=O)(=O)C2)cc1 (centres undefined) | / | / | / | 0%
COc1ccc(NC(=O)CSc2nc3ccccc3cc2Cc2ccccc2)cc1 | ? | ? | 1% | -9%
Cc1ccc(-c2cnc(C3CC3)o2)cc1S(=O)(=O)Nc1ccccc1 | 15µM* | ? | -10% | 5%
COc1ccc(C)cc1NS(=O)(=O)c1c(C(=O)N2CCCCCC2)c(C)n(C)c1C | / | / | / | 5.6µM*
CCOC(=O)C1CCN(C(=O)CCc2nnc3ccc(N4CCC(C)CC4)nn23)CC1 | 19% | ? | 0% | -15%
CC(NC=C1C(=O)OC(C)(C)OC1=O)C(=O)O (centres undefined) | 9.3µM* | 23% | -5% | 9%
Cc1nc(-c2ccncc2)nc(NCCNc2ncccc2C(F)(F)F)c1Cl | ? | 10µM* | -10% | 6%
CC(=O)Nc1cccc(C(=O)OC(C)C(=O)NC(=O)NC2CCCCC2)c1 (centres undefined) | 24% | 5% | -3% | -3%
O=C1CN(C(=O)CNCc2ccccc2Cl)c2ccccc2N1 | ? | 3% | -1% | ?
COc1ccccc1OCC#CCn1ccnc1 | 2% | -6% | 0% | 9%
CC1CCCC(C)N1CC(O)COc1c(F)cc(Br)cc1F (centres undefined) | ? | 10µM* | 7% | 10%
CCCN(CCC)C(=O)Cn1c(=O)n(CCCCC(=O)NCc2ccco2)c(=O)c2ccccc21 | 12µM* | / | 5% | -8%
COCCCN(Cc1ccco1)C(=O)CSc1nc2ncccc2[nH]1 | 13µM* | 3% | -1% | 0%
Cc1nc(-n2nc(C)c(Cc3ccccc3Cl)c2C)sc1C(=O)Nc1ccccc1F | / | / | / | 2%
COc1ccc(S(=O)(=O)NCC(c2cccs2)S(=O)(=O)c2ccccc2)cc1OC (centres undefined) | / | / | / | 1µM*
COc1ccc(Br)cc1CNC(=O)CN1C(=O)C(c2ccccc2)Oc2cccnc21 (centres undefined) | 7% | ? | -21% | -1%
COc1ccc(N2C(=O)Cc3cc(OC)c(OC)cc3C2c2ccc(F)cc2)cc1 (centres undefined) | / | / | / | -2%
OC(c1cc(-c2ccc(C(F)(F)F)cc2)nc(C(F)(F)F)c1)C1CCCCN1 (centres undefined) | 0.0083µM* | 0.1µM* | 1% | 1%
CCCc1nc(C)c2c(=O)[nH]c(-c3cc(S(=O)(=O)N4CCN(CC)CC4)ccc3OCC)nn12 | 7.6µM* | ? | / | /
COc1ccc(-c2cc(C(F)(F)F)nc(SCC(=O)N3CCOCC3)n2)cc1OC | ? | -23% | 1% | 4%
COc1ccccc1OCCOCCOc1c(C)cc(C)cc1Br | 2.9µM* | -5% | -10% | -16%
COc1ccc(-c2cc(OC)c3c(C)oc(C)c3c(=O)c2)cc1OC | 29% | 4.7µM* | -27% | 50µM*
CCCCc1cc(=O)oc2cc(OCC(=O)Nc3cccnc3)c(Cl)cc12 | -27% | 16% | 7% | 0%
COc1ccc(C2CC(c3cccc(F)c3)=NN2c2ccc(S(N)(=O)=O)cc2)cc1 (centres undefined) | / | / | 3% | /
CCOC(=O)c1cccc(NC(=O)c2sc3nc[nH]c(=O)c3c2C)c1 | / | / | / | -9%
Cc1cccc2c(C(=O)N3CCCCC3)cc(-c3ccccc3)nc12 | 0% | 9.3µM* | -9% | -9%
CCN1CCN(C2=C(NS(=O)(=O)c3ccc(Br)cc3)C(=O)c3ccccc3C2=O)CC1 | ? | 2.6µM* | -1% | 45µM*
CCOC(=O)C1=C(C)N(C)C(C)=C(C(=O)OCC)C1c1ccccc1 | ? | 5.2µM* | 11% | 4%
COc1ccc(-n2cc(-c3ccc(OC(F)F)cc3)[n+]3c2CCCCC3)cc1 | ? | 1.7µM* | 1% | 2%
COc1ccc(-c2oc3ccc(-c4cc(OC)c(OC)c(OC)c4)cc3c2C#Cc2ccsc2)cc1 | 7.4µM* | -41% | -5% | -28%
